Holding throughout (assay): NCI-60 one-dose screen, 48 h (100 = growth as untreated, 0 = no growth, -100 = all killed)
One test has as its system K-562 leukemia. Particulars: 10 µM unless noted.
The test system of a further test is MALME-3M melanoma. The settings on record: 10 µM unless noted.
For another test, the system named is MDA-MB-231 breast. Particulars: 10 µM unless noted.
Another test has as its system RXF 393 renal. Particulars: 10 µM unless noted.
Another test concerns SF-268 CNS. Particulars: 10 µM unless noted.
A further test has as its system SF-295 CNS. Particulars: 10 µM unless noted.
The next test has as its system SF-539 CNS. Particulars: 10 µM unless noted.
A further test deals with UACC-257 melanoma. The settings on record: 10 µM unless noted.
The next test has as its system M14 melanoma. The settings on record: 10 µM unless noted.
For the next test, the system named is HCT-15 colon. The settings on record: 10 µM unless noted.
In another test the test system is HT29 colon. Particulars: 10 µM unless noted.
The next test relates to SNB-75 CNS. The settings on record: 10 µM unless noted.
For the next test, the system named is SNB-19 CNS. Particulars: 10 µM unless noted.
A further test has as its system U251 CNS. The settings on record: 10 µM unless noted.
A further test concerns PC-3 prostate. The settings on record: 10 µM unless noted.
Another test has as its system SK-MEL-5 melanoma. The settings on record: 10 µM unless noted.
A further test deals with UACC-62 melanoma. Particulars: 10 µM unless noted.
Another test relates to LOX IMVI melanoma. Particulars: 10 µM unless noted.
For the next test, the system named is SK-MEL-28 melanoma. Particulars: 10 µM.
A further test has as its system SK-MEL-2 melanoma. Particulars: 10 µM unless noted.

Experimental findings from PubChem BioAssay (NCI) are described below.

Compounds without any hit were thinned out: in the full panel of roughly 83,000, 20% have a hit.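 48-hour exposure, single concentration, 96-well plates; percent growth endpoint where 0 means no net growth. Active: below 10.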 Unmarked numbers belong to inactive results. The source made the active and inactive calls.

For `COc1ccc(/C(C#N)=C/c2nc3c(N4CCOCC4)nc(Cl)nc3n2C)cc1OC`, the growth in the test with K-562 leukemia is 0.867% (active); with MALME-3M melanoma, 32.7%; in the test with MDA-MB-231 breast, 9.29% (active); with RXF 393 renal it was -67.5% (active); in the test with SF-268 CNS it was 14.5%; in the test on SF-295 CNS, -6.46% (active). Also, the growth is -26.5% (active) in the test with SF-539 CNS; 16.2% in the test with UACC-257 melanoma; -49.1% (active) with M14 melanoma; -40.8% (active) with HCT-15 colon; 3.73% (active) with HT29 colon; -7.9% (active) in the test with SNB-75 CNS. The growth is 23.5% with SNB-19 CNS; 12.5% with U251 CNS; 9.66% (active) in the test on PC-3 prostate; -50.5% (active) in the test with SK-MEL-5 melanoma; -5.32% (active) in the test with UACC-62 melanoma; -71% (active) in the test with LOX IMVI melanoma. In addition, the growth in the test with SK-MEL-28 melanoma is 15.1%; in the test on SK-MEL-2 melanoma, 42.7%.

For `O=C(c1nc2ccccc2[nH]1)C1[C@@H](c2cccc(O)c2)C2CC3CCCCC3N2[C@@]12C(=O)Nc1cc(Cl)ccc12` (stereo not given in full), the growth in the test with K-562 leukemia is 21.5%; in the test on MALME-3M melanoma, 32.1%; in the test on MDA-MB-231 breast it was 34.7%; with RXF 393 renal it was 1.99% (active); in the test on SF-268 CNS, 49.5%; in the test with SF-295 CNS it was 37.2%. Moreover, the growth with SF-539 CNS is 48.7%; in the test on UACC-257 melanoma it was 48.9%; in the test on M14 melanoma, 29.2%; with HCT-15 colon it was 40.7%; in the test on HT29 colon, 50.6%; with SNB-75 CNS it was 27.2%. The growth in the test with SNB-19 CNS is 42.4%; in the test with U251 CNS, 37.7%; in the test on PC-3 prostate it was 24%; in the test on SK-MEL-5 melanoma it was 37.2%; in the test on UACC-62 melanoma, 47.6%; with LOX IMVI melanoma it was 22.3%. Also, the growth in the test with SK-MEL-28 melanoma was 45%; in the test on SK-MEL-2 melanoma it was 60.2%.

With `CCOC(=O)c1cc2c(n1Cc1ccccc1OC)-c1oncc1CCC2`, the growth with K-562 leukemia was 10.5%; in the test with MALME-3M melanoma it was 20.7%; in the test on MDA-MB-231 breast, 53%; in the test with RXF 393 renal, 5.36% (active); in the test with SF-268 CNS it was 57.6%; in the test with SF-295 CNS it was 17%. Further, the growth was 3.92% (active) with SF-539 CNS; 50.4% in the test with UACC-257 melanoma; 35% in the test on M14 melanoma; 30.9% with HCT-15 colon; 10.1% in the test with HT29 colon; -2.26% (active) with SNB-75 CNS. Also, the growth with SNB-19 CNS was 59.6%; in the test with U251 CNS it was 36.7%; with PC-3 prostate, 30.8%; in the test on SK-MEL-5 melanoma it was 6.57% (active); in the test on UACC-62 melanoma, 26.5%; with LOX IMVI melanoma it was 45.5%. For the same compound, the growth was 44.8% with SK-MEL-28 melanoma and 27.5% in the test on SK-MEL-2 melanoma.

Turning to `O=C(Nc1ccc(N2CCNCC2)cn1)c1[nH]ncc1Nc1ncnc2sc3c(c12)CCC3`, the growth is -65.2% (active) in the test on K-562 leukemia; -47.7% (active) in the test with MALME-3M melanoma; -48.9% (active) in the test on MDA-MB-231 breast; 18.6% in the test on RXF 393 renal; 37.8% in the test with SF-268 CNS; 104% in the test on SF-295 CNS. In addition, the growth is -51% (active) in the test with SF-539 CNS; 67.8% in the test with UACC-257 melanoma; -60.7% (active) with M14 melanoma; -85.6% (active) in the test on HCT-15 colon; -42.3% (active) with HT29 colon; 85.7% in the test on SNB-75 CNS. Also, the growth was 10.7% with SNB-19 CNS; -71.9% (active) with U251 CNS; -30.6% (active) in the test on PC-3 prostate; 59.7% with SK-MEL-5 melanoma; 38.9% in the test on UACC-62 melanoma; -79.6% (active) in the test on LOX IMVI melanoma. Also, the growth in the test with SK-MEL-28 melanoma was -40.3% (active); in the test on SK-MEL-2 melanoma it was 89.7%.

On to `CCN1CCN(c2cc(C)c3cc(NC(=O)c4ccc(OC)c(OC)c4)ccc3n2)CC1`, for which the growth was 7.23% (active) in the test with K-562 leukemia; 39.7% in the test on MALME-3M melanoma; 47.9% with MDA-MB-231 breast; 31.1% in the test with RXF 393 renal; 50.8% in the test on SF-268 CNS; 32% in the test on SF-295 CNS. The growth in the test with SF-539 CNS was 45.2%; with UACC-257 melanoma, 57.9%; with M14 melanoma it was 30.2%; in the test with HCT-15 colon it was 30.3%; in the test on HT29 colon, 13%; in the test with SNB-75 CNS, 66.9%. Further, the growth was 58.1% in the test on SNB-19 CNS; 45.6% with U251 CNS; 49.2% with PC-3 prostate; 19.4% with SK-MEL-5 melanoma; 27.3% in the test with UACC-62 melanoma; 33.4% with LOX IMVI melanoma. Further, the growth in the test on SK-MEL-28 melanoma was 51.9%; with SK-MEL-2 melanoma, 50.7%.

As for `COc1ccc(/C=C/C(=O)c2ccc3cc(OC)c(OC)cc3c2)cc1OC`, the growth in the test on K-562 leukemia was 8.48% (active); in the test on MALME-3M melanoma, 90.6%; with MDA-MB-231 breast, 101%; in the test on RXF 393 renal, 84.2%; with SF-268 CNS, 70.7%; with SF-295 CNS, 70.8%. Besides, the growth with SF-539 CNS is 23.5%; in the test on UACC-257 melanoma, 70.2%; in the test with M14 melanoma it was 64.2%; in the test with HCT-15 colon it was 27.5%; in the test on HT29 colon, 6.78% (active); with SNB-75 CNS it was 49.7%. Further, the growth is 71.9% with SNB-19 CNS; 22.8% with U251 CNS; 42% in the test with PC-3 prostate; 36.7% in the test with SK-MEL-5 melanoma; 57.6% with UACC-62 melanoma; 6.59% (active) in the test on LOX IMVI melanoma. For the same compound, the growth was 96.3% with SK-MEL-28 melanoma and 83.6% in the test on SK-MEL-2 melanoma.

Turning to `COc1ccc(-c2cc(=O)c3c(OC)c4ccoc4c(/C=C/C=O)c3o2)cc1`, the growth in the test on K-562 leukemia was 12.2%; in the test on MALME-3M melanoma, 24.8%; in the test with MDA-MB-231 breast, 53.6%; in the test with RXF 393 renal, 48.5%; with SF-268 CNS, 36.2%; with SF-295 CNS, 31.7%. Besides, the growth with SF-539 CNS is 14.8%; in the test with UACC-257 melanoma, 108%; with M14 melanoma it was 28.4%; with HCT-15 colon, -54.1% (active); in the test with HT29 colon, 79.1%; in the test with SNB-75 CNS, -1.37% (active). The growth in the test with SNB-19 CNS is 49%; in the test on U251 CNS it was 16.4%; in the test with PC-3 prostate it was 21.3%; in the test on SK-MEL-5 melanoma, 32.1%; with UACC-62 melanoma it was 67.1%; in the test on LOX IMVI melanoma it was -11.8% (active). Also, the growth with SK-MEL-28 melanoma is 89.1%; with SK-MEL-2 melanoma, 75.4%.
